Test [1] in a line: qHTS assay to identify aromatase inhibitors - cell viability counter screen (AID 743084).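 Note: cells stimulated with testosterone during compound exposure; nearly all actives have a fitted effect of over 55% in size.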 Note: potency is the fitted concentration of half-maximal effect. For orientation: qHTS replaces the single test concentration by a dilution series.
For test [2], the target named is Aryl hydrocarbon receptor (Homo sapiens) (UniProt P35869). The experiment in a line: qHTS assay to identify small molecule that activate the aryl hydrocarbon receptor (AhR) signaling pathway (AID 743085).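 For activation: HG2L7.5c1 human HepG2 liver cells with stably integrated DRE-driven firefly reporter; series mostly up to about 70 µM.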 Note: nearly all actives have a fitted effect of over 15% in size. Note: potency is the fitted concentration of half-maximal effect. The method in brief:
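Luminescence (ONE-Glo) from a dioxin-responsive-element luciferase reporter in HG2L7.5c1 HepG2 cells after 24 hr compound exposure at 37C; viability measured by CellTiter-Fluor fluorescence beforehand.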

Test [3] in a line: qHTS assay to identify small molecule that activate the aryl hydrocarbon receptor (AhR) signaling pathway - cell viability counter screen (AID 743086). Note: nearly all actives have a fitted effect of over 45% in size. Note: potency is the fitted concentration of half-maximal effect. The method in brief:
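HepG2-AhR-luc (HG2L7.5c1) cells, 4000/well, treated 24 h at 37 C with compound; viability measured as CellTiter-Fluor fluorescence after 30 min in the same wells as the luciferase read.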

Test [4] concerns the target Peroxisome proliferator-activated receptor gamma (Homo sapiens) (UniProt P37231). The experiment in a line: qHTS assay to identify small molecule agonists of the peroxisome proliferator-activated receptor gamma (PPARg) signaling pathway (AID 743094; active = well fitted activation curve with a large enough effect in the signal ratio in the repeat runs, not every such curve was filed as active; the % refers to the signal ratio). The method in brief:
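HEK293H PPARg-bla cells, 5 h settle at 37C/5% CO2; compound (DMSO) 17 h, 37C; B/G FRET substrate 1 h RT; fluorescence intensity read-out. qHTS format.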

The target is the same in test [5]. The experiment in a line: qHTS assay to identify small molecule antagonists of the peroxisome proliferator-activated receptor gamma (PPARg) signaling pathway (AID 743191; calls by dose curve; note: nearly all actives have a fitted effect of over 30% in size; note: potency is the fitted concentration of half-maximal effect). In a few lines: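 GeneBLAzer PPARg UAS-bla HEK293H cells, 5 h post-plating, exposed to compounds 17 h at 37C. LiveBLAzer B/G FRET substrate added for 1 h at room temperature; beta-lactamase reporter read by fluorescence intensity.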

Test [6] is described as follows: qHTS assay to identify small molecule antagonists of the peroxisome proliferator-activated receptor gamma (PPARg) signaling pathway - cell viability counter screen (AID 743194). Note: nearly all actives have a fitted effect of over 55% in size. The method in brief: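 Cytotoxicity counter screen in PPARg-bla HEK293H cells, same wells as reporter assay. Compounds plus 50 nM rosiglitazone (final) for 17 h at 37 C, then viability read by CellTiter-Glo luminescence.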

Test [7] is described as follows: qHTS assay for small molecule agonists of the antioxidant response element (ARE) signaling pathway (AID 743202; active = well fitted activation curve with a large enough effect in the signal ratio in the repeat runs, not every such curve was filed as active; the % refers to the signal ratio; note: potency is the fitted concentration of half-maximal effect). The method in brief:
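HepG2 ARE-bla cells; 16 h treatment at 37 C; FRET-based beta-lactamase fluorescence read after 2 h substrate incubation at room temperature.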

Test [8] in a line: qHTS assay for small molecule agonists of the antioxidant response element (ARE) signaling pathway - cell viability counter screen (AID 743203; calls by dose curve; note: nearly all actives have a fitted effect of over 55% in size; note: potency is the fitted concentration of half-maximal effect). The method in brief: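 Luminescence read-out (CellTiter-Glo, 30 min at room temperature) measured cell viability in the same wells as the ARE beta-lactamase reporter. HepG2 ARE-bla cells were treated with compounds for 16 hrs at 37C/5% CO2.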

Test [9] is described as follows: qHTS assay for small molecule activators of the heat shock response signaling pathway - cell viability counter screen (AID 743209). Note: nearly all actives have a fitted effect of over 50% in size. Note: potency is the fitted concentration of half-maximal effect. In a few lines:
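HSE-bla HeLa; 1500 cells/well; overnight 37 C, 5% CO2; compound 5 h 37 C; LiveBLAzer B/G substrate 2.5 h RT; CellTiter-Glo 30 min RT; luminescence.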

A short description of test [10]: qHTS assay for small molecule activators of the heat shock response signaling pathway (AID 743210; active = well fitted activation curve with a large enough effect in the signal ratio in the repeat runs, with a control signal flat, not every such curve was filed as active; the % refers to the signal ratio;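 note: HeLa cells with beta-lactamase reporter driven by heat shock elements; series mostly up to about 63 µM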). The method in brief: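 Following overnight attachment, HSE-bla HeLa cells received test compounds for 5 h at 37 C; beta-lactamase activity was then detected via FRET substrate fluorescence.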

Values joined by “and” are separate entries in the source; they are usually repeats but may differ in a detail not shown here. Equal entries are not always repeated. Results filed as inconclusive are left out. A structure can be active in one record and inactive in another. Active and inactive are the calls of the source. Unless noted, calls come from the whole dose curve; as a rule, active = well fitted curve in the direction sought with a large enough effect in the repeat runs; inconclusive = weak or mixed curves; inactive = no such curve, though single readings can be large; an effect the other way counts as inactive or inconclusive.

Aryl hydrocarbon receptor (Homo sapiens), sequence (P35869 whole entry, looked up): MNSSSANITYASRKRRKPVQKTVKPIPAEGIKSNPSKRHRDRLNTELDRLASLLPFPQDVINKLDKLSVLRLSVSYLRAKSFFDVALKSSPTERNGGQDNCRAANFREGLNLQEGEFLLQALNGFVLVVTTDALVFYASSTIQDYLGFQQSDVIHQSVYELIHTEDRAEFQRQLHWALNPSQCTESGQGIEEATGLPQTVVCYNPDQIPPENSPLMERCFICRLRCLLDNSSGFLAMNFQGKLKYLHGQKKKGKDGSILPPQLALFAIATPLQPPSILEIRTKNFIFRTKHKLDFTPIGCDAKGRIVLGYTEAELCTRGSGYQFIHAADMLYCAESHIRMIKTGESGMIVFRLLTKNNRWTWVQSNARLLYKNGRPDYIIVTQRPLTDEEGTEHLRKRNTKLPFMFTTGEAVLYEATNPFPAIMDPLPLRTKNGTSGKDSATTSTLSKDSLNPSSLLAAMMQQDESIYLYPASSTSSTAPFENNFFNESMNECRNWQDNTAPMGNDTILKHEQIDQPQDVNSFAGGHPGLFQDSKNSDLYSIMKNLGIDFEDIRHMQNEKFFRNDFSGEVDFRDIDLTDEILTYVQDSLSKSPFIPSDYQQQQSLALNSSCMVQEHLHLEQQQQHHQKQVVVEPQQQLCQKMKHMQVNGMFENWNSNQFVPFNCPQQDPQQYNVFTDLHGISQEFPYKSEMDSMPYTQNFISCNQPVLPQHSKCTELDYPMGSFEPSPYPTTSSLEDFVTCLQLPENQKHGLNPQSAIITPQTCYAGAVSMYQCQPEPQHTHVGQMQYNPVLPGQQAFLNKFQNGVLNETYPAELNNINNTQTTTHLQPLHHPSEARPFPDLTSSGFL
Peroxisome proliferator-activated receptor gamma (Homo sapiens), sequence (P37231 whole entry, looked up): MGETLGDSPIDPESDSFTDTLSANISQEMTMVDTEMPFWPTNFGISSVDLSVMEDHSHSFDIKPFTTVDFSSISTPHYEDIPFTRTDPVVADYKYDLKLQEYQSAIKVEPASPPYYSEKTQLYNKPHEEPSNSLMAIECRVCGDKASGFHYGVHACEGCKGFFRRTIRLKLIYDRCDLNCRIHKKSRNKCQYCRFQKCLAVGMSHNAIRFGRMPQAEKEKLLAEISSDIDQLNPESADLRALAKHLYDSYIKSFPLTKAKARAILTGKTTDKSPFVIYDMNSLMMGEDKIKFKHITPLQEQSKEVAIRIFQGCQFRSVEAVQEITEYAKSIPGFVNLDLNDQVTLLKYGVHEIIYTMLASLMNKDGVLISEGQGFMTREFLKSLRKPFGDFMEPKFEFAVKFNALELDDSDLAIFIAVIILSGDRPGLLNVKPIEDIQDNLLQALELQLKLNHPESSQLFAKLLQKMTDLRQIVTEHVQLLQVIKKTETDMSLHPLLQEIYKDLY

As for `CCC(C)CO` (stereo not given), the Potency result in test [1], in test [2], in test [3], in test [4], in test [5] and in [6] was “inactive” in each case. The Potency entry in [7], in test [8], in test [9] and in test [10] was “inactive” each time.
`CCCCC(CC)COCC1CO1` (stereo not given): the Potency result in test [1], in test [2], in [3], in test [4], in test [5] and in test [6] was “inactive” each time. For the same molecule, the Potency result in test [7], in test [8], in test [9] and in test [10] was “inactive” throughout.
`Cc1ccc2c(n1)Oc1ccc(C(C)C(=O)OCC(=O)N(C)C)cc1C2` (stereo not given): the Potency entry in test [1], in [3], in [4], in test [5], in test [6] and in test [7] was “inactive” throughout. Further, the Potency entry in test [8], in test [9] and in test [10] was “inactive” throughout. Further, in test [2], the Potency was 11.9 µM (active).
For the molecule `OCCO`, the Potency result in [1], in test [2], in test [3], in test [4], in [5] and in [6] was “inactive” throughout. Also, the Potency result in test [7], in test [8], in test [9] and in [10] was “inactive” each time.
As for `COC(C)COC(C)COC(C)CO` (stereo not given), the Potency entry in [1], in test [2], in [3], in test [4], in test [5] and in test [6] was “inactive” throughout. The Potency entry in test [7], in [8], in test [9] and in test [10] was “inactive” throughout.
In the case of `Cc1[nH]c(=O)c(C#N)cc1-c1ccncc1`, the Potency entry in test [1], in [2], in test [3], in test [4], in test [5] and in [6] was “inactive” each time. In addition, the Potency result in [7], in [8], in test [9] and in test [10] was “inactive” throughout.
For the molecule `NNc1ccc(C(=O)O)cc1`, the Potency result in [1], in test [2], in [3], in test [4], in [5] and in test [6] was “inactive” each time. For the same molecule, the Potency entry in [7], in test [8], in [9] and in test [10] was “inactive” each time.
With `COc1cccc2c1C(=O)c1c(O)c3c(c(O)c1C2=O)C[C@@](O)(C(=O)CO)C[C@@H]3O[C@H]1C[C@H](N)[C@H](O)[C@H](C)O1`, the Potency entry in test [1] is “inactive and 13.3 µM (active) and 12.2 µM (active)”; in test [3], “inactive and 3.85 µM (active)”; in [5] it was 2.37 µM (active); in test [7], 0.266 µM (active); in test [8], 13.7 µM (active) and 5.31 µM (active). Moreover, the Potency entry in test [2], in test [4] and in [6] was “inactive” each time.
Consider `CCCCCCCCCCCO`, for which the Potency result in test [1] is “inactive and 27.3 µM (active)”; in [8] it was “inactive and 61.1 µM (active)”; in test [9], “inactive and 43.6 µM (active)”. The Potency entry in test [2], in [3], in test [4], in test [5], in test [6] and in test [7] was “inactive” in each case.
Take `CCC(C)(O)CCCC(C)C` (stereo not given): the Potency result in test [1], in [2], in test [3], in test [4], in [5] and in test [6] was “inactive” throughout. Moreover, the Potency entry in test [7], in test [8], in test [9] and in test [10] was “inactive” throughout.
Consider `Nc1ccc(S(=O)(=O)Nc2cnc3ccccc3n2)cc1`, for which the Potency result in [1], in test [2], in test [3], in [4], in [5] and in [6] was “inactive” throughout. The Potency result in [7], in test [8], in test [9] and in [10] was “inactive” in each case.
As for `C[Si](C)(C)O[Si](C)(C)C`, the Potency entry in test [1], in test [2], in test [3], in test [4], in test [5] and in [6] was “inactive” throughout. The Potency result in test [7], in [8], in test [9] and in test [10] was “inactive” in each case.
Regarding `CC(C)OB(OC(C)C)OC(C)C`, the Potency entry in test [1], in test [2], in test [3], in [4], in [5] and in [6] was “inactive” throughout. Moreover, the Potency result in [7], in test [8], in test [9] and in [10] was “inactive” in each case.
For the molecule `COc1ccc(C(=O)CC(=O)c2ccc(C(C)(C)C)cc2)cc1`, the Potency result in [1], in test [2], in test [3], in test [4], in [5] and in [6] was “inactive” each time. The Potency result in test [7], in [8] and in [9] was “inactive” each time.
For `NC=O`, the Potency result in [1], in test [2], in [3], in test [4], in [5] and in [6] was “inactive” each time. Besides, the Potency result in test [7], in [8], in test [9] and in test [10] was “inactive” throughout.
For `CCOCCOCCO`, the Potency result in [1], in test [2], in test [3], in test [4], in [5] and in test [6] was “inactive” each time. Also, the Potency entry in test [7], in test [8], in test [9] and in [10] was “inactive” each time.
With `Cc1c(OCC(F)(F)F)ccnc1CS(=O)c1nc2ccccc2[nH]1` (stereo not given), the Potency result in [1], in test [3], in test [4], in test [5], in test [6] and in test [8] was “inactive” in each case. For the same molecule, the Potency result in test [9] was “inactive”. In addition, the Potency in [2] was 4.22 µM (active) and 19.3 µM (active); in [7] it was 8.41 µM (active).
For `CCCCOCCOCCO`, the Potency result in [1], in test [2], in test [3], in test [4], in test [5] and in test [6] was “inactive” in each case. For the same molecule, the Potency entry in test [7], in test [8], in test [9] and in test [10] was “inactive” in each case.
For the molecule `CC1=CC2C3CC(C=C3C)C2C1` (stereo not given), the Potency entry in [1], in [2], in [3], in test [4], in test [5] and in test [6] was “inactive” in each case. In addition, the Potency entry in test [8], in test [9] and in [10] was “inactive” each time. Besides, in test [7], the Potency result is “inactive and 27.3 µM (active)”.
In the case of `O=c1oc(=O)c2cc3c(=O)oc(=O)c3cc12`, the Potency entry in test [1], in test [2], in test [3], in test [4], in test [5] and in test [6] was “inactive” throughout. For the same molecule, the Potency result in test [8], in test [9] and in test [10] was “inactive” in each case. Moreover, the Potency in [7] was 2.73 µM (active).
With `Clc1nc(Cl)c(Cl)c(Cl)c1Cl`, the Potency result in [1], in test [2], in test [3], in test [4], in [5] and in test [6] was “inactive” each time. The Potency result in test [8], in test [9] and in [10] was “inactive” each time. Besides, the Potency in test [7] is 7.74 µM (active).
With `CCCCNS(=O)(=O)c1ccccc1`, the Potency entry in test [1], in test [2], in test [3], in test [4], in [5] and in test [6] was “inactive” throughout. Moreover, the Potency result in test [7], in test [8], in test [9] and in test [10] was “inactive” throughout.

The values above are taken from PubChem BioAssay (Tox21).
